Source: the supplement of paper PMC10681739
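Further: Full-length recombinant human RUNX1 bound to double-stranded 36-bp genomic probes on a high-density microarray, scored as Alexa488 fluorescence per spot via anti-RUNX1 antibody, median of four replicate spots.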

The sequences below were run against RUNX1 (UniProt Q01196) (assay: RUNX1 binding intensity (PBM fluorescence), RUNX1 alone (arbitrary fluorescence units); higher = stronger binding). Settings: RUNX1 concentration 2 nM; ETS1 concentration 0 nM.
Sequence of RUNX1 (Q01196 whole entry): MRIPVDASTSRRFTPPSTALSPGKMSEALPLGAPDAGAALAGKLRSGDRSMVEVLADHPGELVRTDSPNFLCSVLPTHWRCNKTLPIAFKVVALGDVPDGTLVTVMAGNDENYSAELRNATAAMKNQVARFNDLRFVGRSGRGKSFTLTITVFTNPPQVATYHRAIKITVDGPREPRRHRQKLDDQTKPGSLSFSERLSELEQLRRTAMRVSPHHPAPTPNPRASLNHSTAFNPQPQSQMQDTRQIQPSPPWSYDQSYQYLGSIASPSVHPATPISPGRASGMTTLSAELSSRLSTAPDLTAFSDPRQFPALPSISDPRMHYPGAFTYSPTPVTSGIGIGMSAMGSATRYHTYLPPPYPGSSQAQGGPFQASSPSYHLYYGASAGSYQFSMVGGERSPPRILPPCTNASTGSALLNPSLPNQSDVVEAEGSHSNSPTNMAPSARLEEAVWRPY
Experimental: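 Cooperative gcPBM on 36-bp genomic probes with neighbouring ETS1 and RUNX1 sites. Recombinant human RUNX1 (2 nM) was incubated alone or with ETS1 (25 nM) and detected with anti-RUNX1 antibody plus Alexa488 secondary. Values are medians over 4 replicate spots; the RUNX1+ETS1 data were normalised to the RUNX1-only data. The probes sit in constant array flanks that are not printed.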
For ATAGACCCAGCCCGTCCGGTAACCGCGCTCCTCGAT, the RUNX1 binding intensity was 836.
For GGGCCAGAGACGCCGGAAGTGACCGCGCGGTGCGCC, the RUNX1 binding intensity was 729.
For GAGCGCAGGACGGAAGCTCGGTGCGGGTGCGGCCTC, the RUNX1 binding intensity was 702.
CTGTGCGAGGCAGGATGTGGTCTCCCGCCACCAGGG showed an RUNX1 binding intensity of 788.
CCTGGGGGGCCGGAAGCCCCGCTGCGGCCCCAGCCC showed an RUNX1 binding intensity of 737.
ATCTTCAGGAAGCGGTATCAACCTGAAAACCACCAC gave an RUNX1 binding intensity of 772.
Work on GGCCCTTCTGGGGCAGGATGTGGTGCCTGCCAAAGG yielded an RUNX1 binding intensity of 707.
AGAGCGAGGAGGACTTCCTGCGGCAGGTCGGCGTGA gave an RUNX1 binding intensity of 652.
With CGGCGCCTTCCGCAGAGGGACTGCGGCTTTCTGCGC the RUNX1 binding intensity was 946.
AACAAACAGTAGGCAGGAAGTGGTTAAACCGAAAGG was tested, and the RUNX1 binding intensity was 897.
Sequence TACCTAGACCCTTTCCGCCCTTACCGCGGCCAGACA has an RUNX1 binding intensity of 1210.
In the case of GGGCAGGGCATTTCCTTTGTGGCTGGTGCTCACGGA, the RUNX1 binding intensity is reported as 710.
Sequence GCCGCCGTTTCCTGATTGGTTGTGGGTGGCTACCTC has an RUNX1 binding intensity of 834.
In the case of GGCTTCCGGCGGGGTACCCTCCTCTGTGGGCGGGGC, the RUNX1 binding intensity is reported as 841.
In the case of GCCGCGAGTTCCGCCGGGTGGACCACAAATCCCGAG, the RUNX1 binding intensity is reported as 831.
CCACCCACTTCCTGCCCTAGCTAGTGTGGTATTTTT showed an RUNX1 binding intensity of 907.
GGCTTCCGCCTGCCGAGCGGCCCCGGACCGCAGGCC showed an RUNX1 binding intensity of 830.
GATGGGCGAGTCAGGAAACCACAGCTCTGAGGGTGG gave an RUNX1 binding intensity of 950.
For GGACGCTTCCGGTGGAAGGGAGCTGTTGCGGGGCTT, the RUNX1 binding intensity was 716.
CTACCCTCCCTCTTCCTGTGGTTTCTCAAACATGTC was tested, and the RUNX1 binding intensity was 2470.
Sequence CCCTCAGCGGAAGTGGAAGCTGTGGTTTCCAAAGGC has an RUNX1 binding intensity of 916.
With CCACGTAAAGGCGGAAGCGGTTGAGTGGACGCCATC the RUNX1 binding intensity was 708.
In the case of TTTCCTCGGATTCCCGGATGTGGGTGAGTTCATTTG, the RUNX1 binding intensity is reported as 809.
GGGCAGGAAGGAAGAGGGCTCCTCCCCACAAGCTCT gave an RUNX1 binding intensity of 738.
GGACTTCCTGAACTGGGAGGTCACCGACCACAACCT was tested, and the RUNX1 binding intensity was 831.
CAGAGCCAAACATGCGGAAGTGGTTACGTGTACTAG was tested, and the RUNX1 binding intensity was 795.
CATAGACCGGATGCCTCGTCAACCACAGAAACCAAT was tested, and the RUNX1 binding intensity was 1000.
For CTCTGAGCAGGAAGTGACAAAACCACGCAGGGCAGG, the RUNX1 binding intensity was 798.
CAAAGTGATGGGGGAAATGGTTGTGGTTTTGGGTGG was tested, and the RUNX1 binding intensity was 1180.
Work on TGCTCAAATGCAGGATGTGGTCTGAGAGTTTCTCCT yielded an RUNX1 binding intensity of 693.
Sequence ATCTTAAGTGTTTCCTGACACCACAAATCCCCAAAC has an RUNX1 binding intensity of 1020.
Work on CTCCTGTTCCGGCTCAAAGGGAAACCGCTGCTTTTC yielded an RUNX1 binding intensity of 1210.
With GGCTGGCCTAGGAACTTCCGCCACAAGTCCCGCCCC the RUNX1 binding intensity was 822.
Sequence TCAGCTGACACAGGAAGTGGTAAAGCTATTATCTGT has an RUNX1 binding intensity of 735.
For GTTGGGTGGGGAAGTGGATGGTGGTTTTGGCAGAGG, the RUNX1 binding intensity was 960.
Work on TGCAATCAGGAAGCCTGCCCCTCTAGAACCACAAAA yielded an RUNX1 binding intensity of 882.
CTTACAGTCACAACAGGATGTGGTTTGACATTTACT was tested, and the RUNX1 binding intensity was 869.
Sequence CACCTCCTCTCCGGATGCGGTTTGTTCTGCTTGTAG has an RUNX1 binding intensity of 2210.
Work on AACATCCGGTTCCCGGTTCTGCCCCCTACCGCAGCT yielded an RUNX1 binding intensity of 917.
CACCGCCGGAGTCCCGGATGTGGTTGCTAGGGCAGC showed an RUNX1 binding intensity of 767.
